This is a sample that favours compounds with a hit; in the whole collection about 19% have one here.
TDP1 cell noCPT: qHTS for Inhibitors of human tyrosyl-DNA phosphodiesterase 1 (TDP1): qHTS in cells in absence of CPT | 15% of 420,000 active | AID 686978, 2013 | Potency, µM (titrated, usually from 46.2 µM), for the others: at the top dose activity change, negative = growth inhibition, hits mostly inhibitors | DT40 Tdp1-/- hTDP1 cells, no CPT, ATP luminescence, 48 h; also: potency is read from the fitted curve at half-maximal effect; nearly all actives have a fitted effect of over 55% in size
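Growth kinetics read by CellTiter-Glo luminescence after ≥48 hr at 37 °C. Cells: DT40 Tdp1-/- stably carrying human TDP1, 400 per well, compound exposure in the absence of CPT (DMSO vehicle).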
IL-1B inflam inh: blocks inflammasome-driven IL-1 beta release | THP-1 LPS/ATP IL-1B secretion, AlphaLISA, 16 h; active compounds read low | activity change, % at 57.5 µM | 4.7% of 360,000 active; in the data active = activity change below about -50%; inconclusive = mostly about -30% to -49%
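Secreted IL-1B measured by AlphaLISA bead assay after 16 h compound exposure of THP-1 cells; compounds (final up to 57.5 uM) added 1 h before LPS (250 ng/mL) and ATP (1.25 mM) stimulation; lower signal means less secretion.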
TDP1 cell CPT: DT40-hTDP1 cell growth loss with CPT | chicken DT40 Tdp1-/-;hTDP1 cells + 20 nM CPT, ATP luminescence, 48 h | Potency, µM (titrated, usually from 46.2 µM), for inactives: at the highest dose activity change, negative = growth inhibition, usual class: inhibitors | 12% of 420,000 active; also: potency is read from the fitted curve at half-maximal effect; nearly all actives have a fitted effect of over 55% in size
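Chicken DT40 Tdp1-/- cells complemented with human TDP1, 400 cells/well, exposed to compounds plus 20 nM camptothecin for at least 48 h at 37 C; viability read as ATP content by CellTiter-Glo luminescence.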
HT1080 IDH1KD tx: HT-1080 IDH1 knockdown cell toxicity (counter line) | HT-1080 IDH1 knockdown viability, ATP luminescence, 48 h | Potency, µM (highest dose often 46.1 µM), for inactives: top-dose activity, negative = toxicity, hits mostly cytotoxic | 2% of 360,000 active | AID 686971;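 also: potency is read from the fitted curve at half-maximal effect; 0% = DMSO wells and -100% = cell-free medium wells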
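Using the IDH1-knockdown HT-1080 line run in the same batch and compound series as the NT line, viability after 48 h at 37 °C was determined by CellTiter-Glo luminescence and expressed as % activity.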
HT1080NT lethal: kills 2HG-producing HT-1080-NT fibrosarcoma cells; HT-1080-NT fibrosarcoma viability, CellTiter-Glo ATP luminescence, 48 h; Potency, µM (top dose mostly 46.1 µM), for the others: top-dose activity, negative = less viability, hits mostly cytotoxic; 1.6% of 360,000 active; AID 686970;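 also: NT is the 2HG producing partner of a matched IDH1 knockdown line; potency is read from the fitted curve at half-maximal effect; 0% = DMSO-treated cells and -100% = media-only wells without cells; nearly all actives have a fitted effect of over 55% in size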
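Toxicity toward the 2HG-producing NT line was scored as %Activity, normalised to DMSO and no-cell wells, from CellTiter-Glo luminescence after 48 hours' treatment.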
Numbers without * were called inactive; i = inactive; ? = inconclusive; . = no result given; ! = a repeat was not active; [ ] = dose if it differs, or a comment. Unless noted, calls follow the shape of the dose curve; as a rule, active = well fitted curve in the direction sought with a large enough effect; inconclusive = small, poorly fitted or top-dose-only effect, or another doubt; inactive = no such curve, though single readings can be large; an effect the other way counts as inactive or inconclusive. Unless noted, % is scaled to controls: 0 for no effect and ±100 for the full control effect.

SMILES | TDP1 cell noCPT | IL-1B inflam inh | TDP1 cell CPT | HT1080 IDH1KD tx | HT1080NT lethal
CSc1cccc(NC(=O)Nc2ccccc2OCc2cc(=O)n3cc(C)ccc3n2)c1 | 20.6µM* | . | 23.1µM* | . | .
CSCC[C@H](NC(=O)N1CCn2c1nc1ccccc12)C(=O)NCc1ccc(C)cc1 | ? | 6.9 | ? | -11.7% | -0.6%
N#CC1=C(N)Oc2cc(N)ccc2C1c1ccccc1F (stereo not drawn) | 8.2µM* | 32.5 | 7.31µM* | 16.4µM* | 14.6µM*
CC(C)(C)OC(=O)NCCCCCc1cn([C@@H](CO)C(=O)NCCCCCCCCCCC(=O)N2CCN(C(=O)OC(C)(C)C)CC2)nn1 | 2.31µM* | 0.0 | 2.59µM* | 16.4µM* | 16.4µM*
COc1ccc(CNCC(C)NCc2ccc(OC)c(OC)c2)cc1OC (stereo not drawn) | -1.1% | 16.1 | ? | 0.7% | 8.4%
Cc1cnccc1CN(C)Cc1cn(C)nc1-c1ccc(Oc2ccccc2)cc1 | ? | -22.5 | ? | ? | ?
CCc1nc2nc(C)cc(Nc3ccc(OC)cc3OC)n2n1 | -20.7% | . | -11.2% | . | .
COc1cc(NC(=O)NCC2CCN(Cc3ccccc3C)CC2)cc(OC)c1OC | -1.9% | -23.6 | 5.2% | 7.3% | 6.3%
COC(=O)c1c(OCCN2CCCCC2)cc(=O)n2c1CCN(Cc1cccc3nccnc13)CC2 | -21.0% | . | -19.4% | . | .
COc1ccc(CN([C@H](C)CO)S(=O)(=O)N(Cc2ccccc2)[C@H](CO)C(C)C)cc1 | 16.4µM* | 0.0 | 35.5µM* | 8.1% | 12.4%
COc1ccc(C(=O)N2CCCC(C)(C(=O)NS(=O)(=O)C3CC3)C2)cc1 (stereo not drawn) | 1.46µM* | 23.5 | ? | 19.9% | 11.3%
Cc1ccc(NC(=O)c2cccc(NC(=O)CC3SC(N4CCCCC4)=NC3=O)c2)nc1 (stereo not drawn) | ? | 31.2 | ? | -6.9% | -6.7%
NC1=NC[C@@H](Cc2ccc(O)cc2)N1CCCCC1CCCCC1 | 3.66µM* | ? | 5.17µM* | -27.0% | -21.2%
O=C1c2cccc3c([N+](=O)[O-])ccc(c23)C(=O)N1c1ccccn1 | 2.91µM* | -114.1* | 3.66µM* | ? | 25.9µM*
COc1ccc(C2=NOC(Cn3nc(C(=O)NCc4cccc(C(F)(F)F)c4)cc3-c3ccccc3)C2)cc1 (stereo not drawn) | ? | -5.9 | 18.4µM* | -4.3% | -1.9%
CCOC(=O)c1c(C)cc(C)[nH]c1=O | -0.4% | 10.8 | -4.4% | 17.8% | 21.3%
Cc1ccc(C(=O)N(Cc2ccco2)Cc2ccco2)cc1 | ? | . | -11.1% | . | .
CCCCOCCCNC(=O)C[C@@H]1C[C@@]2(C(=O)OCC)CCCC=C2N(Cc2cccc3ccccc23)C1=O | 13µM* | ? | 18.4µM* | ? | ?
CCOC(=O)C1CCN(S(=O)(=O)C(F)(F)c2nc3ccccc3s2)CC1 | ? | -15.4 | ? | 7.2%[9.24 µM] | -27.1%
Cc1ccc(S(=O)(=O)N2CCN(C(C)C(=O)NCC(C)c3ccccc3)CC2)cc1 (stereo not drawn) | 23.1µM* | -8.8 | ? | 19.3% | 5.3%
Nc1c2c(=O)oc(-c3ccccc3)cc2nn1-c1ccccc1 | ? | -99.4* | 25.9µM* | ? | ?
CCOc1ccc(/C=N/NC(=O)c2cc(-c3cccn3C)n[nH]2)cc1 | ? | -58.7* | -19.4% | -4.0% | -4.0%
O=C(COc1ccccc1F)NCC(c1ccc(F)cc1)N1CCOCC1 (stereo not drawn) | -21.9% | 0.0 | -18.8% | 3.3% | 3.1%
NC(=O)c1cc([N+](=O)[O-])c(Cl)cc1NCc1cccnc1 | ? | -76.7* | ? | -6.0% | 3.8%
COc1cc(CCc2ccccc2)c(C(=O)O)c(O)c1C/C=C(/C)CCC=C(C)C | 16.4µM* | 35.2 | ? | ? | ?
SMILES | TDP1 cell noCPT | IL-1B inflam inh | TDP1 cell CPT | HT1080 IDH1KD tx | HT1080NT lethal
CCOC(=O)C1=C[C@@H](CC)N(S(=O)(=O)c2ccc(C)cc2)[C@H]1c1cccs1 | 16.4µM* | -5.9 | 14.6µM* | ? | ?
CCOc1ncccc1C(=O)NCCc1ccc(S(N)(=O)=O)cc1 | -2.4% | -21.3 | -0.1% | 3.9% | 9.1%
C=C1C(=O)OC2C1CC/C(C)=C/CCC1(C)OC21 (stereo not drawn) | 2.91µM* | . | 2.31µM* | . | .
CSc1cnn(Cc2ccccc2)c(=O)c1SCc1ccccc1 | ? | 0.0 | ? | -22.8% | -1.6%
COc1ccc2c(Cn3cnc4cc([N+](=O)[O-])ccc4c3=O)cc(=O)oc2c1 | 6.51µM* | 1.2 | 5.17µM* | 2.59µM* | 3.66µM*
O=S(=O)(c1ccc(C(F)(F)F)cc1)N1CCN(c2nc(-c3cccs3)nc3ccccc23)CC1 | -29.8% | . | -21.2% | -2.7% | 5.4%
Cc1cc(C)n(-c2nc(NCC3CCCO3)c3c4c(sc3n2)COC(C)(C)C4)n1 (stereo not drawn) | 3.66µM* | -50.7* | 5.17µM* | -8.1% | -0.1%
CCOC(=O)c1c(C)[nH]c(C(=O)C(C)OC(=O)c2cccc(OCc3c(C)noc3C)c2)c1C (stereo not drawn) | 18.4µM* | ? | 20.6µM* | ? | -15.4%
CSc1nn(Cc2cccc(Cl)c2)c(N(C(C)=O)C(C)=O)c1S(=O)(=O)c1ccccc1 | 20.6µM* | . | ? | . | .
Brc1ccc2[nH]c3c(c2c1)CCC3 | -12.0% | -20.8 | -4.6% | -21.3% | -12.9%
CN(C)CCN(C(=O)c1ccc2c(c1)OCCO2)c1nc2cc3c(cc2s1)OCO3 | -12.2% | -53.8* | -10.0% | -4.8% | -2.8%
O=S(=O)(c1ccc(Cl)s1)N1CCN(CCc2ccccc2)CC1 | -25.7% | i | -21.2% | -10.1% | -12.9%
Cc1cccc(NC(=O)CN(CC2CCCO2)C(=O)c2oc3ccccc3c2C)c1C (stereo not drawn) | ? | 12.2 | 29.1µM* | -7.0% | 1.1%
Cc1cccc(NC(=O)CSc2nnc(C3CC3)n2CC2CCCO2)c1C (stereo not drawn) | -3.8% | 16.6 | 3.7% | 10.5% | 8.1%
COc1ccc(-c2nc(SC(C)C(=O)NCC3CCCO3)n[nH]2)cc1 (stereo not drawn) | 9.2µM* | 37.9 | 8.2µM* | ? | ?
Cc1ccc(-c2nnc(Cc3ccc(Cl)cc3)o2)cc1 | ? | 0.0 | -17.7% | 3.9% | 13.0%
Cc1ccc(S(=O)(=O)N2CCCCC2)cc1C(=O)N1C(C)CCCC1C (stereo not drawn) | 13µM* | 0.9 | ? | 10.6% | 1.6%
CCOC(=O)Nc1ccc2c(c1)N(C(=O)CCN(C)C)c1ccccc1S2 | -18.9% | ? | -10.8% | 6.2% | 5.7%
COc1ccc(Br)cc1CNC(=O)Cn1c(=O)c2cccn2c2ccc(F)cc21 | 13µM* | . | 4.61µM* | . | .
COc1ccc(C(=O)CCC(=O)N2CCN(c3cccc(Cl)c3)CC2)cc1 | 23.1µM* | -28.3 | 16.4µM* | -2.7% | -11.5%
C=CC[C@@H](CC(=O)N(CCO)Cc1ccccc1)C(=O)NCCOC(=O)[C@H](CC=C)CC(=O)OC(C)(C)C | ? | -5.9 | ? | -2.4% | 9.9%
Cc1cc(Cl)ccc1NC(=O)c1cccc(NC(=O)N2CCSc3ncccc32)c1 | 16.4µM* | . | ? | . | .
N/C(=N\OC(=O)C1CCCCC1)c1ccccn1 | -19.9% | 4.5 | 4.4% | 9.0% | 3.8%[9.24 µM]
CCOc1ccc2[nH]cc(-c3csc(N)n3)c2c1 | 10.3µM* | -4.7 | ? | 5.7% | -12.0%

Source: PubChem BioAssay (National Center for Advancing Translational Sciences (NCATS))
